About 79,000 compounds went through this panel and 15% of them were active in at least one assay; those are over-represented in the sample as a whole. Values without a mark were called inactive. The source made the active and inactive calls. Rule as the data show it: active = growth inhibition above about 70%; inactive = the rest. Where a SMILES comes first, the peptide text is derived from it.
Columns and labels:
[1] = NCI Yeast Anticancer Drug Screen. Data for the rad50 strain (AID 155);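 also: 0% = growth of vehicle-only cultures of the same strain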; conditions: S. cerevisiae rad50 strain growth inhibition; at 50.0 µM; stronger effect = higher value
Method in brief: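 DNA repair mutant yeast, compound exposure, growth read-out; inhibition is taken relative to vehicle.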

[2] = NCI Yeast Anticancer Drug Screen. Data for the mec2-1 strain (AID 157); conditions: S. cerevisiae mec2-1 strain, at 50.0 µM, stronger effect = higher value
Method in brief: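 Yeast mec2-1 mutant treated with compound. Readout: growth inhibition vs vehicle controls.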

[3] = NCI Yeast Anticancer Drug Screen. Data for the sgs1 mgt1 strain (AID 161);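 also: 0% = growth of cultures given vehicle only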; conditions: S. cerevisiae sgs1 mgt1 strain, at 50.0 µM, stronger effect = higher value
Method in brief: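 Genetically altered yeast, compound exposure, growth inhibition relative to vehicle.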

[4] = NCI Yeast Anticancer Drug Screen. Data for the cln2 rad14 strain (AID 165);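 also: 0% = growth equal to vehicle treated cultures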; conditions: S. cerevisiae cln2 rad14 strain, at 50.0 µM, stronger effect = higher value
Method in brief: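 cln2 rad14 yeast strain; compound exposure; growth inhibition read vs vehicle controls.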

[5] = NCI Yeast Anticancer Drug Screen. Data for the bub3 strain (AID 167); conditions: S. cerevisiae bub3 mutant strain, at 50.0 µM, stronger effect = higher value
Method in brief: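 In this screen, a yeast mutant lacking normal mitotic checkpoint function is challenged with compound. Relative growth versus vehicle gives the inhibition value.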

[6] = NCI Yeast Anticancer Drug Screen. Data for the mlh1 rad18 strain (AID 175); conditions: S. cerevisiae mlh1 rad18 strain growth inhibition; at 50.0 µM; stronger effect = higher value
Method in brief: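 Yeast w/ defined DNA-repair lesions; compound exposure; growth vs vehicle controls → % inhibition.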

| Structure (SMILES) | growth inhibition [1] [%] | growth inhibition [2] | growth inhibition [3] | growth inhibition [4] [%] | growth inhibition [5] [%] | growth inhibition [6] |
| --- | --- | --- | --- | --- | --- | --- |
| CCOC(=O)c1cc2c(nc1N)C(=O)CCC2 | -0.1 | 6.25% | 34.2% | 16.9 | 30.9 | -30.9% |
| CC1(C)CC(=O)C(/C=N/C(=S)NCc2ccccc2)=C(O)C1 | -35.4 | -49.1% | -16% | 14.4 | -2.45 | -20.8% |
| Cc1cc2c(C)n(Cc3ccc(Cl)cc3Cl)nc2c(C#N)c1C | -11.2 | -7.05% | -9.6% | 20.2 | -2.45 | -3.9% |
| Cc1ccc(/S(Cc2ccccc2)=N\S(=O)(=O)c2ccc(C)cc2)cc1 (configuration not stated) | -40.2 | -36% | -60.9% | -13.3 | -27.8 | -33.1% |
| OCC1OC(Nc2ccc(F)cc2)C(O)C1O (configuration not stated) | 2.95 | -10.4% | -1.3% | 30.1 | -13.2 | 26.2% |
| C1=CC2CCC1C1CSCC21 (configuration not stated) | -3.15 | -11.6% | -8.95% | -33.8 | -3.45 | -12.7% |
| CCOC(=O)C(O)(NC(=O)c1ccc(F)cc1)C(F)(F)F (configuration not stated) | 12.2 | 1.85% | -9.9% | 17.1 | -10.2 | -23.9% |
| O=C(N/N=C\c1ccc(Cl)cc1)c1ccccc1 | 8 | 6.9% | -0.1% | 4.45 | 7.05 | -4.55% |
| C=C(C)CC1CC(=O)OC1=O (configuration not stated) | 26 | -16.4% | 13.6% | -21.9 | -9.8 | 4.35% |
| O=S1CCCO1 (configuration not stated) | -7.55 | -8.6% | -13.8% | -41.2 | 11 | 0.3% |
| COC(=O)C(=O)C(C)C(=O)C(C)c1nc(NC(=O)Nc2ccc(Cl)cc2)n[nH]1 (configuration not stated) | 1.65 | -3.7% | 3% | -32 | 13.4 | 7.1% |
| COc1cc(OC)nc(NS(=O)(=O)c2ccc(N)cc2)n1 | 6 | -3.8% | 20.9% | 19.6 | 10.3 | 6.65% |
| COC(=O)c1ccc(N(C)CCC(=O)COC(C)=O)cc1 | 17.9 | 9.7% | 12% | -10.2 | 7.6 | 10.3% |
| CC(=O)Nc1cc2cc(N)ccc2oc1=O | -6.2 | 0.4% | 8.9% | 10.4 | 15.2 | 16.6% |
| NCCCn1cnc2c(N)ncnc21 | 8.95 | -1.55% | -4.55% | -18.6 | -16.4 | 0.65% |
| O=C(CCc1ccccc1)NC(=S)Nc1cccc([N+](=O)[O-])c1 | -1.75 | 25.9% | 53.5% | -13.8 | 52.2 | 86% (active) |
| S=C(N/N=C\c1ccccc1)Nc1ccccc1 | 6.65 | -1.05% | -8.2% | 8.65 | 10.8 | 14.9% |
| CC(=O)OCC12C(OC(C)=O)C(=O)C3C(OC(C)=O)C14OC3(C)COC(=O)c1cccnc1C(C)C(C)C(=O)OC(C(OC(C)=O)C2OC(C)=O)C4(C)O (configuration not stated) | -24.6 | -31.4% | -24.1% | 7.85 | -16.1 | -85% |
| CCCC(C)(C)COC(=O)Cc1ccccc1 | 40.3 | 42% | 55.9% | 23.8 | 23.6 | 46.2% |
| CCN(CC)CCn1cnc(C#N)c1N | 4.45 | 1.05% | -1.35% | -27.6 | 1.65 | -0.2% |
| Cc1ccc(C(=O)c2ccc(O)cc2)cc1 | -25.4 | -7.65% | -6.5% | -21.8 | -7.6 | -14.2% |

| Structure (SMILES) | growth inhibition [1] [%] | growth inhibition [2] | growth inhibition [3] | growth inhibition [4] [%] | growth inhibition [5] [%] | growth inhibition [6] |
| --- | --- | --- | --- | --- | --- | --- |
| CC1(C)COCN1COCCOCN1COCC1(C)C | 10.2 | -18% | -1.55% | 7.05 | -25.9 | -56.6% |
| COc1cc(C(=O)N2CCCCCCC2)cc(OC)c1OC | -13.8 | 38.5% | 10.9% | -19.7 | 28.7 | -6.45% |
| CC(C)NS(=O)(=O)c1ccc(Cl)cc1 | 11.6 | 1.65% | 12.4% | 0.4 | -1.1 | 1.85% |
| O=C(O)c1ccc(Cl)cc1[N+](=O)[O-] | 23.4 | -8.5% | 21.6% | 19.9 | 0.5 | 25.1% |
| O=S1(=O)OCCOS(=O)(=O)C1S(=O)(=O)c1cccc2ccccc12 | -19.2 | -5.95% | 12.8% | -8.7 | -2.95 | 27% |
| O=C(O)c1cc(=O)[nH]c(=O)[nH]1.[Cu+2] | -15.8 | 8.7% | -18.4% | -35.3 | -30.4 | -16.2% |
| CC1=CC(=O)N2[C@H](OC[C@@H]2C(C)C)O1 | 6.4 | -2.35% | 2.15% | 14.7 | -20.2 | 9.5% |
| NCCCC(=O)NCCCCCCCCCCNC(=O)CCCN | 29.3 | 18% | 19% | 15.6 | -4.45 | 24.4% |
| Cc1ccc(Cc2ccc(CCc3ccc(Cc4ccc(C)cc4)cc3)cc2)cc1 | 10.2 | 7.15% | 18.6% | 32.4 | 12.2 | 11.5% |
| O=C1/C(=C/c2ccc(Cl)cc2)CCC1CCN1CCOCC1 (configuration not stated) | 46.9 | 40.5% | 51.2% | 60 | 41.2 | 59.2% |
| O=S1(=O)C(c2ccccc2Cl)=C(O)C(O)=C1c1ccccc1Cl | -0.6 | -35.4% | 5.05% | 6 | -2.1 | 11.2% |
| COC(=O)C(NC(=O)C(NC(=O)C(N)C(C)C)C(C)C)C(C)C (stereo not drawn) (H-Val-Val-Val-OMe; configuration not given here) | 5.3 | 20.6% | 5.4% | -11.7 | -3.4 | -9.5% |
| CN(C)Cc1cc(CN(C)C)cc(CN(C)C)c1 | 0.3 | 15.8% | 3.45% | -22.9 | -11.2 | -19.8% |
| CCOC(=O)c1c2ccc(/C=C/c3ccccc3)ccc-2c(C(=O)OCC)c1N | -16.6 | -7.25% | -23.9% | 10.6 | -32 | -22.6% |
| CC(C)(C)OC(=O)N1CCCC1=O | 9.65 | 13% | 24.8% | 22.3 | 8.05 | 28.5% |
| C[CH2][Sn]([CH2]C)([O]C(=O)c1ccc(OC)c(OC)c1OC)[O]C(=O)c1ccc(OC)c(OC)c1OC | 41.5 | 27.6% | 24.6% | 28.3 | 19.4 | 24.8% |
| CC(C)C1=CC(=O)C(C)(C2=NC(C)(C)CO2)c2ccccc21 (configuration not stated) | -0.1 | -9.35% | 4.4% | 22.7 | -10.5 | 5.3% |
| O=C(C1CC=CCC1C(=O)N1CCCCC1)N1CCCCC1 (configuration not stated) | 11.1 | -8.65% | -6.2% | -3.7 | 9.1 | -16.9% |
| S=C(N/N=C/c1cccc2ccccc12)Nc1c(Cl)cccc1Cl | 67.4 | 83.6% (active) | 94.2% (active) | 55.6 | 44.6 | 66.2% |
| COC(=O)C(N)Cc1ccc(OC)cc1 (configuration not stated) | -4.95 | -9.25% | 8.1% | -1.95 | 7.6 | 3.75% |
| CC(C)(C)OC(=O)CN1C(=O)CCC1=O | 6.25 | 8.65% | 20.2% | -26.1 | 4.45 | -5.15% |
